The record followed here is PubChem BioAssay (NCATS).

A number with no mark means an inactive call. Results filed as inconclusive are left out. Calls of active or inactive are those of the source. Unless noted, the call rests on the fitted dose curve; in most records, active means well fitted curve in the direction sought with a large enough effect; inconclusive means small, poorly fitted or top-dose-only effect, or another doubt; inactive means no such curve, though single readings can be large; an effect the other way counts as inactive or inconclusive. A value given as a limit tells only on which side of the number the result lay.

Test [1] deals with Lysosomal acid glucosylceramidase (Homo sapiens) (UniProt P04062). Put plainly: Glucocerebrosidase-p2 (AID 348; in the data active means potency below about 10 µM; further: potency means the concentration at half of the fitted maximal effect). The note with it: purified GBA, blue fluorogenic substrate, 40 min. An outline of the steps:
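Compounds titrated from 0.6 nM upwards against 0.2 nM enzyme in pH 5.9 citric acid/KH2PO4, taurocholate, tween-20; blue fluorogenic substrate 80 uM, 40 min room temperature, stopped and read Ex 365/Em 440 for AC50.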

Test [2] in a line: AP1 Signaling Pathway (AID 357; active means well fitted curve in either direction with a large enough effect, not every such curve was filed as active;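 further: ME-180 reporter cells stimulated with EGF at its EC50 level; on the % scale 0 is the no-effect control and ±100 the full control effect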). To be noted: ME-180 AP-1-bla reporter, EGF-induced, beta-lactamase ratio, 5 h; at 7.69 µM (top of the series) unless noted. An outline of the steps:
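Beta-lactamase reporter under AP-1 response element, ME-180 background. Stimulus: EC50 EGF. Compound exposure 5 h, 37 °C. Detection: CCF4, 2.5 h RT, 460/530 nm. Values: AC50 from titration.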

The nature of test [3]: NFAT Signaling Pathway (AID 444; active means well fitted curve in either direction with a large enough effect, not every such curve was filed as active;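 further: carbachol stimulus at about its EC50 of 1 µM final; on the % scale 0 is the no-effect control and ±100 the full control effect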). The note with it: Jurkat NFAT-bla M1, carbachol, beta-lactamase ratio, 5 h; at 7.69 µM (top of the series) unless noted. In short, it runs like this:
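Read-out: CCF4 FRET ratio (460 nm/530 nm) after 1 h RT dye loading, used for %activity and AC50 from titration series. Cells: Jurkat NFAT-β-lactamase/M1 line, treated with compound plus 1 uM carbachol for 5 h, 37 °C.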

A short description of test [4]: Stat Signaling Pathway (AID 446; active means well fitted curve in either direction with a large enough effect, not every such curve was filed as active;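 further: ME-180 cervical cancer cells given 40 pM IL-6 alongside compound; SIE-controlled beta-lactamase reporter measured as 460/530 nm FRET emission ratio; on the % scale 0 is the no-effect control and ±100 the full control effect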). The note with it: ME-180 SIE beta-lactamase reporter, IL-6 stimulated, 5 h; at 7.69 µM (top of the series) unless noted. An outline of the steps:
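Screening format detects activators and inhibitors alike: ME-180 SIE-bla cells stimulated at 40 pM IL-6 for 5 hrs with compound, then dual-emission beta-lactamase read at 405 nm excitation.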

Test [5] addresses Glucocorticoid receptor (Homo sapiens) (UniProt P04150). Put plainly: GR-GFP Redistribution (AID 450;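 active means compounds whose dose series gives a full or clear partial fitted curve of increased nuclear translocation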; further: potency means the concentration at half of the fitted maximal effect). The note with it: U2OS GR-GFP nuclear translocation, laser cytometry, 2 h.
For test [6] the target is unchanged. Kind of test: GR-EFC Redistribution (AID 451; calls by dose curve; further: potency means the concentration at half of the fitted maximal effect). To be noted: CHO-K1 GR-EFC translocation, beta-gal luminescence, 2 h. In short, it runs like this:
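Translocation of GR-ED fusion to nuclear EA restores b-gal, read by luminescence after 1 h room-temperature detection. Engineered CHO-K1 biosensor cells, 1,000/well, exposed 2 h at 37 C to titrations up to 46 uM final.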

Test [7] concerns the target Mitogen-activated protein kinase 10 (Mus musculus) (UniProt Q61831). Put plainly: JNK3 AlphaScreen Assay (AID 530; active means well fitted curve in either direction with a large enough effect, not every such curve was filed as active;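 further: kinase came from lysate of stimulated human HepG2 cells; signal reports phosphorylation of biotinylated GST-cJun 1-79 at Ser73 with 10 µM ATP; on the % scale 0 is the no-effect control and ±100 the full control effect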). The note with it: JNK3 lysate, c-Jun phosphorylation; series mostly up to 57.1 µM. In short, it runs like this:
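Room-temperature AlphaScreen kinase assay; pre-activated HepG2 lysate as JNK3 source, biotin-GST-cJun(1-79) substrate, 10 uM ATP, compound 15 min preincubation.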

Test [8] has as its target Dual specificity protein kinase CLK4 (Homo sapiens) (UniProt Q9HAZ1). Kind of test: qHTS Assay for Inhibitors of CDC-like Kinase 4 (Kinase-Glo Assay) (AID 1770). Further: nearly all actives have a fitted effect of over 65% in size. Further: potency means the concentration at half of the fitted maximal effect. To be noted: recombinant Clk4, Kinase-Glo ATP depletion luminescence; series mostly up to 66.7 µM. An outline of the steps: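 Inhibition was judged from remaining ATP, measured by Ultra-Glo luciferase bioluminescence after Clk4 (25 nM) had acted on RS peptide at 1 uM ATP for 4.5 hours, room temperature.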

The target is the same in test [9]. Kind of test: qHTS Assay for Inhibitors of CDC-like Kinase 4 (ADP-Glo Assay) (AID 1771). Further: nearly all actives have a fitted effect of over 70% in size. Further: potency means the concentration at half of the fitted maximal effect. The note with it: recombinant CLK4, ADP-Glo luminescence; series mostly up to 80 µM. In short, it runs like this: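 Kinase reaction: Clk4 at 25 nM, RS repeat peptide substrate at 100 uM, ATP at 1 uM, 1 hr, room temperature. Product ADP detected as luciferase signal via ADP-Glo.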
(In general: In qHTS, concentration-response curves come from the screen itself.)

For test [10], the target named is Ubiquitin carboxyl-terminal hydrolase 1 (Homo sapiens) (UniProt O94782). Put plainly: Inhibitors of USP1/UAF1: Pilot qHTS (AID 504865). Further: nearly all actives have a fitted effect of over 35% in size. Further: potency means the concentration at half of the fitted maximal effect. To be noted: purified USP1/UAF1, Ub-rhodamine cleavage fluorescence; series mostly up to 54.9 µM. An outline of the steps:
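Kinetic fluorescence assay: 1nM USP1/UAF1, 15 min compound preincubation, then 150nM Ub-Rho; 480/540 nm.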

Test [11] can be described thus: Primary qHTS for small molecule stabilizers of the endoplasmic reticulum resident proteome: Secreted ER Calcium Modulated Protein (SERCaMP) assay (AID 1508630). Further: on the % scale 0 is the no-effect control and ±100 the full control effect. The note with it: SH-SY5Y GLuc-SERCaMP (Gaussia luciferase released on ER calcium loss) secretion, thapsigargin, luminescence; series mostly up to 38.4 µM. In short, it runs like this:
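GLuc-SERCaMP-expressing SH-SY5Y cells, pretreated 16 h with compound, are challenged with thapsigargin to empty ER calcium stores; after 4 h, coelenterazine is added directly to the medium and luminescence is imaged.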

Test [12] addresses Cytochrome P450 1A2 (Homo sapiens) (UniProt P05177). Kind of test: p450-cyp1a2 (AID 410; calls by dose curve; further: potency means the concentration at half of the fitted maximal effect). To be noted: recombinant CYP1A2, luciferin-ME demethylation, luminescence; series mostly up to 57 µM. An outline of the steps: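 Inhibition was calculated relative to 57 uM furafylline (full inhibition). The reaction used human CYP1A2 at 20nM with Luciferin-ME at its Km, 100uM, driven by an NADPH-regenerating system for 60 min at room temperature.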

Test [13] deals with 3',5'-cyclic-AMP phosphodiesterase 4B (Homo sapiens) (UniProt Q07343). Put plainly: qHTS Assay for Inhibitors of PDE-IV (AID 607; active means well fitted activation curve with a large enough effect in the main read-out, with a control signal flat, not every such curve was filed as active; further: % of control where 0% means no effect). To be noted: HEK293 ACTOne CNG channel cells, membrane potential fluorescence; series mostly up to 22.9 µM. An outline of the steps: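 The readout is membrane depolarisation from a cAMP-sensing CNG channel, detected with a potential dye at ex 535/em 590. Cells were HEK293-derived (endogenous PDE-IV) at 1000 cells/well, titrated up to 22.9 uM final.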
3',5'-cyclic-AMP phosphodiesterase 4B (Homo sapiens), sequence (Q07343 whole entry, looked up): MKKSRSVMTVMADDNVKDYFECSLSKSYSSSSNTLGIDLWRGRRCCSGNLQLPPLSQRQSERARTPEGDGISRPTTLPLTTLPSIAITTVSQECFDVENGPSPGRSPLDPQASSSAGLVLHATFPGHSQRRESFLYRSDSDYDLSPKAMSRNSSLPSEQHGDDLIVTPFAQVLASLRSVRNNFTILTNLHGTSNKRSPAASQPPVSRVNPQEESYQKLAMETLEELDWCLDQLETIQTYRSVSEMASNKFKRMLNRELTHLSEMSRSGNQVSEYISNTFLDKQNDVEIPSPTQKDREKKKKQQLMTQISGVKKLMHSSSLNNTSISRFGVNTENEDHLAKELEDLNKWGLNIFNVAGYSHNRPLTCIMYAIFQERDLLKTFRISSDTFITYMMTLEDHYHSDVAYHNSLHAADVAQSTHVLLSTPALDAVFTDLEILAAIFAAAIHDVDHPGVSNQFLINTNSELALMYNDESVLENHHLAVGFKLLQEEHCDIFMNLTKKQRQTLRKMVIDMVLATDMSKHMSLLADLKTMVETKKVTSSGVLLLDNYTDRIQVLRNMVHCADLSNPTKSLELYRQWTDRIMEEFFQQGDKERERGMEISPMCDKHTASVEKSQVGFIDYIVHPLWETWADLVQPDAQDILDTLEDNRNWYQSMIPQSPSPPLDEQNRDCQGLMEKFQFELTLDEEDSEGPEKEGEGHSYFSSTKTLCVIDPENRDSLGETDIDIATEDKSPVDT

Test [14] addresses Cytochrome P450 3A4 (Homo sapiens) (UniProt P08684). Put plainly: qHTS Assay for Activators of Cytochrome P450 3A4 (AID 885). Further: nearly all actives have a fitted effect of over 65% in size. To be noted: recombinant CYP3A4, Luciferin-PPXE luminescence, 60 min; series mostly up to 57.1 µM. In short, it runs like this: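 Steps: enzyme/substrate mix dispensed; compound added, 10 min RT; NADPH regeneration solution added, 60 min RT; luciferin detection buffer stops reaction; 20 min later luminescence measured.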

Test [15] is described as follows: qHTS Assay for Identification of Small Molecule Agonists for Hypoxia Response Element Signaling Pathway (AID 914; active means well fitted activation curve with a large enough effect in the signal ratio, with a control signal flat, not every such curve was filed as active; the % refers to the signal ratio; further: potency means the concentration at half of the fitted maximal effect). To be noted: ME-180 (cervical carcinoma) HRE-bla reporter, beta-lactamase ratio, CoCl2, 17 h; activation: active compounds read high. An outline of the steps: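 HRE-bla ME-180 cells with beta-lactamase reporter under hypoxia response element, compounds with EC50 CoCl2 for 17 hours at 37 C. CCF4 substrate, 460nm/530nm emission ratio gave %Activity; AC50 from titration series.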

For test [16], the target named is Cytochrome P450 3A4 (Homo sapiens) (UniProt P08684). Kind of test: qHTS Assay for Inhibitors and Substrates of Cytochrome P450 3A4 (AID 884). Further: potency means the concentration at half of the fitted maximal effect; nearly all actives have a fitted effect of over 50% in size. The note with it: recombinant CYP3A4, Luciferin-PPXE luminescence; series mostly up to 57.1 µM. In short, it runs like this:
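20 nM human CYP3A4 with 25 uM Luciferin-PPXE (at KM) in 200 mM KPO4, preincubated 10 min with compound; NADPH regeneration started a 60 min RT reaction. Luciferin detected by luminescence, normalized to 57 uM ketoconazole as full inhibition.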

Cytochrome P450 3A4 (Homo sapiens), sequence (P08684 whole entry, looked up): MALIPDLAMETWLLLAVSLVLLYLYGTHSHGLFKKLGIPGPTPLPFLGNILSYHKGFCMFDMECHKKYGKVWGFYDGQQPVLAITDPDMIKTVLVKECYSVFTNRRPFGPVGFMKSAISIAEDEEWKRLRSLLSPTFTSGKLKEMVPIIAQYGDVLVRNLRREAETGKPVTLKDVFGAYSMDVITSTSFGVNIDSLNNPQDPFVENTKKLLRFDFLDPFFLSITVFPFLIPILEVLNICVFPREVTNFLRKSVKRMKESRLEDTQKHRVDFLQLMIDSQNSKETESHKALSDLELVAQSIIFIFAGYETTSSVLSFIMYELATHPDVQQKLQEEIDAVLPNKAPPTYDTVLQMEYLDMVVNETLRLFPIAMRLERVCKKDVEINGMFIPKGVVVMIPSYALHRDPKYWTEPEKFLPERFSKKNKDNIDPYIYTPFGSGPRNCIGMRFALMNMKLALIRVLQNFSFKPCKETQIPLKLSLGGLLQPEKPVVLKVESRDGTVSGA
Glucocorticoid receptor (Homo sapiens), sequence (P04150 whole entry, looked up): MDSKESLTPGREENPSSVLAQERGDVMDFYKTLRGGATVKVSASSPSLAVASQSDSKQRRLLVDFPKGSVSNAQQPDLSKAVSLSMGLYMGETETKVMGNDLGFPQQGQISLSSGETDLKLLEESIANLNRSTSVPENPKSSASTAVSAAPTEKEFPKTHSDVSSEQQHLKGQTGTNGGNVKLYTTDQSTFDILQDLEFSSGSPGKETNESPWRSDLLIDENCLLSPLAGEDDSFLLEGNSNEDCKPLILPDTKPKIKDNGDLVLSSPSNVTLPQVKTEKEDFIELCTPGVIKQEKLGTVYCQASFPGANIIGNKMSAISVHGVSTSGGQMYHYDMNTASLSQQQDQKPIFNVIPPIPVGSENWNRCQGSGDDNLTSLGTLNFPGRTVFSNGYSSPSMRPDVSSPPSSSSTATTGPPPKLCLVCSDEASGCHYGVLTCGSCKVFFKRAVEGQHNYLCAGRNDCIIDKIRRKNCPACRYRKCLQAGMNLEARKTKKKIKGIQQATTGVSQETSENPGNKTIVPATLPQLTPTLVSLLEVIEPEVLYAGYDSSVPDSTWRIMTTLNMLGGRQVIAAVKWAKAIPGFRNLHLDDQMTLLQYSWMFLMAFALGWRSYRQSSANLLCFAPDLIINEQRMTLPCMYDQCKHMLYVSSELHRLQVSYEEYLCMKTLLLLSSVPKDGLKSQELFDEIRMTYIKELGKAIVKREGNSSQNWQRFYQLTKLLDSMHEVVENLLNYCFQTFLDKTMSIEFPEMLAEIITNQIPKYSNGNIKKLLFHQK
Cytochrome P450 1A2 (Homo sapiens), sequence (P05177 whole entry, looked up): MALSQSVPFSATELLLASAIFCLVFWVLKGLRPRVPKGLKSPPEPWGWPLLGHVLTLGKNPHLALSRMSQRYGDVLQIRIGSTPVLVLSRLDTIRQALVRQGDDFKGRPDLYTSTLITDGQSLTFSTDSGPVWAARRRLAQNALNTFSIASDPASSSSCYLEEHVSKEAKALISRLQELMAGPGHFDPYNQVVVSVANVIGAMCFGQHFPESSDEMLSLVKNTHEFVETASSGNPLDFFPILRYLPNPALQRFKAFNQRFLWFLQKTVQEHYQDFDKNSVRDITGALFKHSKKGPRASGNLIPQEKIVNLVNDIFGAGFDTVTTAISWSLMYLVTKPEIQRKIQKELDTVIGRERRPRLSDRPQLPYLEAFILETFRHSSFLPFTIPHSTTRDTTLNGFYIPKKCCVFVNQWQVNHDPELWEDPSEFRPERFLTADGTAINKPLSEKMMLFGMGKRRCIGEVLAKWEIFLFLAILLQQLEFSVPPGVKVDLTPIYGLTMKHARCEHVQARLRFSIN
Ubiquitin carboxyl-terminal hydrolase 1 (Homo sapiens), sequence (O94782 whole entry, looked up): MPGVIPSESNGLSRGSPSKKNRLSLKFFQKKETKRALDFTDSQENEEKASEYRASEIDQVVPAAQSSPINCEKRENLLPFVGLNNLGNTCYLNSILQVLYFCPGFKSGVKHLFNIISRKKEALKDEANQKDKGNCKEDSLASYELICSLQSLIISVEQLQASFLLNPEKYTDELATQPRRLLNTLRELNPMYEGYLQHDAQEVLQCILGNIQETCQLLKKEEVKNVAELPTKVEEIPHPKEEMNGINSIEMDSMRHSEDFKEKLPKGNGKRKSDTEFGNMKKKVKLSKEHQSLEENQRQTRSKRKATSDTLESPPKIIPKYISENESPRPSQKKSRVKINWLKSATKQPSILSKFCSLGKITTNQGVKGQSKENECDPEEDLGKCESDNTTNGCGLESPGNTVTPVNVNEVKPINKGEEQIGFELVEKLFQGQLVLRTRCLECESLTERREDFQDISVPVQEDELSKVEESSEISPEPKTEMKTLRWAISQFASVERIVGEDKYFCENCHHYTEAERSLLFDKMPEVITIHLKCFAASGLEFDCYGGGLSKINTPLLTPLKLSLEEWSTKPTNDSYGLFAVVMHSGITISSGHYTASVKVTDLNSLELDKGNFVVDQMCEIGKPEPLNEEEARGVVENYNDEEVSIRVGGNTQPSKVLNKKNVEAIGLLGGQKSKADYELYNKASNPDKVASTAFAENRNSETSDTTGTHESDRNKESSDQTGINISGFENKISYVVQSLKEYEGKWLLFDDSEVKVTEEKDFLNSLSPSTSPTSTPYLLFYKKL
Lysosomal acid glucosylceramidase (Homo sapiens), sequence (P04062 whole entry, looked up): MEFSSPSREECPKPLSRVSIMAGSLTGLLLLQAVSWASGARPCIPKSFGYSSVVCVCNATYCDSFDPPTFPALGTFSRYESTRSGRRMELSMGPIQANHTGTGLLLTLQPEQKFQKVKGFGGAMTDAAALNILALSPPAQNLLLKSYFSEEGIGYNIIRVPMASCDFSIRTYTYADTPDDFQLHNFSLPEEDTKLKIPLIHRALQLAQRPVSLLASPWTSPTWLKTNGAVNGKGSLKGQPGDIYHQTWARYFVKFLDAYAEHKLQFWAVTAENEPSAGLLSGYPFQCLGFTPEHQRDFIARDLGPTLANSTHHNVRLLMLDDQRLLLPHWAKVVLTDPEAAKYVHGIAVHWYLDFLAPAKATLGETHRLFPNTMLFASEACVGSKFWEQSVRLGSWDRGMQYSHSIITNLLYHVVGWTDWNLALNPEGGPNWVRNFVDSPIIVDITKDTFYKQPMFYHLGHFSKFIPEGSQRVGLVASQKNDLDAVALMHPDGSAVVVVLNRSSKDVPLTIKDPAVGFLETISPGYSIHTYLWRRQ
Dual specificity protein kinase CLK4 (Homo sapiens), sequence (Q9HAZ1 whole entry, looked up): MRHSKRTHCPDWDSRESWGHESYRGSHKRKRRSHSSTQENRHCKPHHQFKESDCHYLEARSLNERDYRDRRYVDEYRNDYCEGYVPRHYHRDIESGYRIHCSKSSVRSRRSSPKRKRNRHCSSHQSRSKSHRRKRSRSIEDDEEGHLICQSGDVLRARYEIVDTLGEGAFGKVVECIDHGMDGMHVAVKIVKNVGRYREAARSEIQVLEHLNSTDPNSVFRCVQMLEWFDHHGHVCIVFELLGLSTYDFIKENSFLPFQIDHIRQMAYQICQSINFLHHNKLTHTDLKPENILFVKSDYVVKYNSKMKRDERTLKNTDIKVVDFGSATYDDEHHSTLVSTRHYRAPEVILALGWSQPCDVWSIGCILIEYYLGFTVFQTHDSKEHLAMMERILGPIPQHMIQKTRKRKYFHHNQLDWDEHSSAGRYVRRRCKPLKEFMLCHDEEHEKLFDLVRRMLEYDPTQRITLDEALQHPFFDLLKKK

With `CN(C)C(=O)c1ccc(-c2cc(NCc3cccs3)ncn2)cc1`, the Potency in test [1] is greater than 11.4 µM; in test [5] it was greater than 46 µM; in test [6], greater than 46 µM; in test [8], 20 µM (active); in [9], 22.4 µM (active). Moreover, the activity change, negative = inhibition was -17.2% in test [2] and 3.58% in [3]. In test [4], the activity, negative = inhibition was 5.59%. Further, the Potency entry in test [7] and in test [10] was “inactive” in each case. Also, the outcome in [11] was inactive.
As for `Cc1cnc(CNc2ncnc3ccc(-c4cccc(NS(C)(=O)=O)c4)cc23)cn1`, the Potency in [1] was greater than 11.4 µM; in test [12], 3.98 µM (active); in test [5], greater than 46 µM; in test [6], greater than 46 µM; in test [8], 25.1 µM (active); in [9] it was 15.8 µM (active). For the same molecule, the activity change, negative = inhibition in test [2] is -5.16%. In addition, the activity, negative = inhibition in test [4] was -9.12%. Moreover, the Potency entry in test [13], in test [14] and in [10] was “inactive” in each case. The result in [11] was inactive.
With `Cc1cnc(CNc2cc(-c3ccc(N(C)C)cc3)ncn2)cn1`, the Potency was greater than 11.4 µM in test [1]; greater than 46 µM in test [5]; greater than 46 µM in [6]; 5.01 µM (active) in test [8]; 5.01 µM (active) in [9]. The activity change, negative = inhibition in [2] was -9.61%; in test [3] it was 11.3%. For the same molecule, the activity, negative = inhibition in test [4] was -5.54%. Besides, the Potency result in [7], in test [13] and in test [10] was “inactive” in each case. For the same molecule, the result in test [11] was inactive.
On to `CCNc1ncc2nc(-c3cc(F)cc(F)c3)c(=O)n(CCc3ccccc3)c2n1`, for which the Potency in test [1] is greater than 11.4 µM; in test [12], 25.1 µM (active); in test [5], greater than 9.22 µM; in test [6], greater than 46 µM; in [15], 1 µM (active); in [10], 20 µM (active). In addition, the activity change, negative = inhibition in test [2] is 109% [activator] (active); in test [3], 137% [activator] (active). Also, the Potency entry in test [7], in test [13], in [14], in [8] and in [9] was “inactive” each time. Also, in test [11], the result was inactive.
Regarding `COc1cccc(Cn2c(=O)c(CCc3ccccc3)nc3cnc(N4CCOCC4)nc32)c1`, the Potency in test [1] was greater than 11.4 µM; in [5] it was greater than 9.22 µM; in [6] it was greater than 46 µM. For the same molecule, the activity change, negative = inhibition is 0.275% in test [2] and -19.1% in test [3]. Also, the activity, negative = inhibition in [4] is -8.53%. Besides, the Potency entry in test [7], in test [8], in test [9] and in test [10] was “inactive” each time. In test [11], the result was inactive.
On to `COc1ccc(-c2nc3cnc(N(C)C)nc3n(CCC#N)c2=O)cc1`, for which the Potency is greater than 11.4 µM in [1], greater than 9.22 µM in test [5] and greater than 46 µM in test [6]. The values for the activity change, negative = inhibition in test [2] and in [3] were -7.19% and -5.15%, respectively. Moreover, the Potency entry in test [7], in [13], in [8], in test [9] and in test [10] was “inactive” throughout. In addition, the outcome in test [11] was inactive.
For `COc1cccc(-c2nccc(NCc3ccccc3)n2)c1`, the Potency is greater than 11.4 µM in test [1]; 0.501 µM (active) in test [12]; greater than 46 µM in test [5]; greater than 46 µM in test [6]; 3.98 µM (active) in test [16]; 15.8 µM (active) in test [8]. Further, the Potency in [9] is 15.8 µM (active); in test [10], 25.1 µM (active). Further, in [3], the activity change, negative = inhibition is 15.6%. Besides, the activity, negative = inhibition in test [4] was -13.5%. For the same molecule, the Potency entry in [7] and in [14] was “inactive” each time. For the same molecule, the result in test [11] was inactive.
